Source: PubChem BioAssay AID463190 (Sanford-Burnham Center for Chemical Genomics, 2010)
“And” between values parts separate entries of the source, which are not always exact repeats. Equal entries are not always repeated. Screen size: about 330,000 compounds; about 7,300 (2.2%) were called active. The entries come from a sample that favours actives as a whole. A number with no mark means an inactive call.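 The calls were made as follows: active = inhibition of at least 40%; inactive = the rest.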

Assay: growth inhibition of tim10-1 ts yeast – luminescence, uHTS, primary screen (AID 463190);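 also: mutant grown at 25 °C; 0% = DMSO wells with yeast and 100% = wells holding no yeast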
Settings: S. cerevisiae tim10-1 ts strain growth, BacTiter-Glo, 24 h; at 20 µM; stronger effect = higher value

| Structure (SMILES) | inhibition |
| --- | --- |
| Fc1ccccc1/C=C1\CCCC2=C1Nc1ncnn1C2c1ccccc1F (stereo not given) | 40.1% (active) |
| COc1ccc2nc(NC(=O)[C@@H]3CCCN3C(=O)c3cccs3)sc2c1 | 45.4% (active) |
| CCSC(C)CC1C/C(=N/O)c2c(C)noc2C1 (stereo not given) | -9.02% |
| CCOC(=O)c1cc2cc(-c3c(C(=O)OCC)oc4cc(O)cc(O)c4c3=O)ccc2o1 | 27.5% |
| CCOC(=O)C1CCN(C(=O)Cn2nc(C)c3c(C)n(-c4ccccc4)nc3c2=O)CC1 | 27.3% |
| O=C(CCCC(=O)N(CC(=O)NC1CCCC1)Cc1ccccc1Cl)Nc1ccccn1 | 14.9% |
| O=C(COc1ccc(Cl)cc1)NC(=S)Nc1ccccc1N1CCOCC1 | 4.3% |
| O=C1CSC(=S)N1c1ccc(O)cc1 | -38.8% |
| C/C(=N\NC(=S)NCc1ccccc1)C1CCCCC1 | 42.6% (active) |
| Fc1ccccc1OCCSc1nc2ccccc2o1 | 27.5% |
| COC(=O)c1ccc(/C=C2/C(=O)Oc3ccccc32)cc1 | 39.9% |
| Cn1c(SCC(=O)Nc2cccc(NC(=O)c3cccs3)c2)nnc1-c1ccncc1 | -9.32% |
| Cc1ccc(CC(=O)Nc2cccc(C#N)c2)cc1 | 22.1% |
| O=C(O)CSCc1ccc(C(=O)O)o1 | 3.55% |
| C[C@H](NC(=O)OC(C)(C)C)c1nnc(SCC(=O)Nc2ccc(Br)cc2)o1 | 20.6% |
| Cc1ccc(SCC2=NNC(=O)C2)cc1 | 33.5% |
| CCOCCCNC(=O)c1ccc(CS(=O)(=O)c2cccc(C(F)(F)F)c2)o1 | 6.36% |
| O=C(c1cccc(C(=O)N2CCN(c3ccc(F)cc3)CC2)c1)N1CCN(c2ccc(F)cc2)CC1 | 40.1% (active) |
| O=C(CSC(=S)N1CCCCC1)c1c(F)cccc1F | 9.67% |
| Cn1c(CCCOc2ccc(Cl)cc2Cl)n[nH]c1=S | 47.8% (active) |
| CCOc1ccc(C2C(C#N)=C(N)N(N(C)C)C3=C2C(=O)CCC3)cc1 (stereo not given) | 12.1% |
| O=C(CSc1nnc(Cn2cnc3ccccc32)o1)c1ccccc1 | 24.1% |
| CCOc1cc(C)ccc1OCc1nnc(SCC(=O)Nc2cccc(C(=O)O)c2)n1-c1ccccc1 | 4.93% |
| COc1ccc2[nH]c(C(=O)N/N=C/c3cc(OC)c(OC)c(OC)c3)cc2c1 | 20.1% |

| Structure (SMILES) | inhibition |
| --- | --- |
| CCOc1ccc(C(C)=O)cc1CSc1nnc(-c2ccncc2)n1CCOC | 22.6% |
| COc1ccc(-c2c(C#Cc3ccsc3)c3cc(-c4ccc(CN5CCOCC5)cc4)ccc3n2C)cc1 | 15.1% |
| O=[N+]([O-])c1ccc(C=Nc2ccc(Cl)cc2Cl)s1 | 77.7% (active) |
| Cc1ccc2c(c1)C1CN(C)CCC1N2S(=O)(=O)c1ccc(Oc2ccc([N+](=O)[O-])cc2)cc1 (stereo not given) | 43.1% (active) |
| O=C(COC(=O)c1cccc(Cl)c1)NC1CCCCCCC1 | 8.83% |
| Cc1cccc(NC(=S)NCc2ccc3[nH]c4c(c3c2)CCCC4)c1 | 41.3% (active) |
| C=CCNc1nc(Nc2ccc(Cl)cc2)nc(OC)n1 | 43.2% (active) |
| O=C(Nc1nnc(CCOCCOCCc2nnc(NC(=O)c3ccco3)s2)s1)c1ccco1 | -13% |
| O=C(NCCN1C(=O)S/C(=C\c2cccnc2)C1=O)c1cccc(OC(F)F)c1 | 40.4% (active) |
| CC1=C(/C=C/C(C)=C/C=C/C(C)=C/C=C/C=C(C)/C=C/C=C(C)/C=C/C2=C(C)CCCC2(C)C)C(C)(C)CCC1 | 10.6% |
| CCc1ccccc1NC(=O)Cc1cn(C)c2ccccc12 | 24.8% |
| COc1cccc(NS(=O)(=O)c2ccc3[nH]cc(C(=O)NCCCOC(C)C)c(=O)c3c2)c1 | 19.3% |
| COC(=O)c1c(C(=O)OC)c(-c2cccc(C)c2)n2c1CS(=O)C2 (stereo not given) | 10.8% |
| COC(=O)c1cc(OCC(=O)NC2CCCc3ccccc32)cc(C(=O)OC)c1 (stereo not given) | 11.9% |
| C[N+]1(CC(O)COc2ccccc2)CCN(C(=O)c2ccc([N+](=O)[O-])cc2)CC1 (stereo not given) | -0.233% |
| Cc1cc(/C=C2/SC(=O)N(CC(=O)N3CCCC3)C2=O)ccc1N1CCOCC1 | 3.32% |
| COc1ccc(CCC(=O)c2ccc(OC)cc2)cc1 | 5.98% |
| CCC(C(=O)NC1CCCC1)N(C(=O)Cn1nnc(-c2ccc(C)o2)n1)c1ccc(OC)c(OC)c1 (stereo not given) | 18.2% |
| COc1ccc2oc(C(=O)OCC(=O)N(CC(C)C)c3c(N)n(Cc4ccccc4)c(=O)[nH]c3=O)c(C)c2c1 | -2.22% |
| Cc1nc2ccc(C(=O)N3CCSCC3)cc2s1 | 4.92% |
| O=C(Nc1ccncc1)c1ccccc1[N+](=O)[O-] | 0.557% |
| Cc1nc(NC(=O)C2CCCCC2)sc1C | 25.4% |
| O=[N+]([O-])c1c(NCCO)cc(Sc2nc3ccccc3s2)c2nonc12 | 42.6% (active) |
| Cc1ccc(C)c(N2CCN(C(=O)CCc3nc(-c4cccc(C(F)(F)F)c4)no3)CC2)c1 | 17.8% |

| Structure (SMILES) | inhibition |
| --- | --- |
| Cc1ccc(CSCC(N)C(=O)O)cc1 (stereo not given) | 13.8% |
| O=CN1CCN(C(=O)c2ccc3c(c2)OCO3)CC1 | -19.2% |
| COc1cccc(C(=O)N/N=C(\C)c2cccc(NC(=O)c3ccc(F)cc3)c2)c1OC | 20.1% |
| Clc1ccc(Nc2ccc3ccccc3n2)cc1 | 54.1% (active) |
| Cc1cc(C)n(C(=O)CCNC(=O)c2ccccc2Cl)n1 | -10.3% |
| COc1ccc(C(C(=O)NC2CCCCC2)N(C(=O)Cc2c[nH]c3ccccc23)c2ccccc2)cc1OC (stereo not given) | 13.4% |
| CC(C)NC(=O)/C(C#N)=C\c1ccc(N(C)C)c(Br)c1 | 53.6% (active) |
| COC(=O)Cc1ccc(NC(=S)NCc2ccc(Cl)cc2)cc1 | 20.1% |
| O=C(OCC(=O)N1CCc2ccccc21)C1CCCN1S(=O)(=O)c1ccc(Cl)cc1 (stereo not given) | -10.6% |
| Cc1nn(C(=O)c2ccoc2C)c(N)c1-c1ccccc1 | 2.61% |
| COc1ccccc1CN(C)C(=O)C1(c2ccc(Cl)cc2)CC1 | 3.3% |
| O=C(c1ccc2nc(N3CCOCC3)sc2c1)N1CCN(c2ccc(Cl)cc2)CC1 | 49.1% (active) |
| COc1ccc(/C=C/C(=O)c2ccc(NS(=O)(=O)c3ccc(C)cc3)cc2)cc1O | 31.4% |
| CCC(=O)Nc1nc2ccccc2n1Cc1ccccc1C | 40.8% (active) |
| COc1ccccc1CC(NC(C)=O)C(=O)NC1CCN(C(=O)Nc2ccccc2Cl)CC1 (stereo not given) | 12% |
| CCCCOC(=O)CCCc1ccc([N+](=O)[O-])cc1[N+](=O)[O-] | 28.7% |
| CCN1CCN(c2ccc(NC(=O)c3cnccn3)cc2)CC1 | 4.72% |
| COc1ccc(N2CCN(C(=O)CCNC(=O)c3ccc(Br)cc3)CC2)cc1 | 12.6% |
| O=C(O)C1C2C=CC(O2)C1C(=O)NCCc1cccc(Cl)c1 (stereo not given) | -10.4% |
| C[n+]1ccccc1C1CCCC/C1=N\Nc1ccc([N+](=O)[O-])cc1[N+](=O)[O-] (stereo not given) | 28% |
| COc1ccc(NS(=O)(=O)c2ccc(Oc3c(C#N)cccc3C#N)cc2)cc1 | -28.8% |
| O=C(O)COc1ccc(-c2nccc(-c3cccs3)n2)cc1 | 10.2% |
| CCOc1cc(-c2conc2N)cc(OCC)c1OCC | 41.9% (active) |
| CCC(=O)Nc1nnc(S(=O)(=O)N(CC(C)C)c2ccccc2)s1 | -0.846% |

| Structure (SMILES) | inhibition |
| --- | --- |
| CC(=O)Nc1nc2ccccc2n1Cc1ccc(C)cc1 | 19% |
| CCc1ccc(-c2cc(C(=O)NCc3ccco3)c3ccccc3n2)s1 | 45.4% (active) |
| COc1ccc(NC(=O)c2cc3nc(-c4ccccc4)cc(C)n3n2)cc1OC | 51.1% (active) |
| COc1ccccc1-c1cnn2c(N3CCOCC3)cc(C)nc12 | 4.69% |
| O=C(CN1CCN(c2nc(-c3ccccc3)cs2)CC1)NCc1ccc2c(c1)OCO2 | 30.8% |
| O=C(O)CSC(NC(=O)c1cccnc1)(C(F)(F)F)C(F)(F)F | -2.15% |
| O=C(c1cnc(Cl)c(Cl)c1)N1CCN(S(=O)(=O)c2ccc(F)cc2)CC1 | 3.46% |
| O=C(COC(=O)CCc1ccc(S(=O)(=O)N2CCOCC2)cc1)Nc1cccc(Cl)c1 | 5.19% |
| COC(=O)c1cc(NC(=O)CC2C(=O)NCCN2C(=O)c2ccc(F)cc2)cc(C(=O)OC)c1 (stereo not given) | -15.9% |
| COc1ccc(/C=C2\SC(=O)N(CCC(=O)NCCCn3ccnc3)C2=O)cc1 | 8.52% |
| CN1CCN(C(=O)CCc2ncc(C(F)(F)F)cc2Cl)CC1 | -4.04% |
| Cn1c(=O)c2c(nc(SCC(=O)Nc3ccccc3N3CCCCC3)n2C)n(C)c1=O | -4.92% |
| COc1cc([N+](=O)[O-])ccc1NC(=O)COC(=O)CCOc1ccc(C)cc1 | 50.3% (active) |
| COc1ccc(CCNCc2c(-c3ccccc3)n(C)c3ccccc23)cc1 | 40.2% (active) |
| O=S(=O)(Nc1ccc(Oc2ncccn2)c(Cl)c1)c1ccc(F)cc1 | 15.3% |
| O=C(Nc1ccc2c(c1)OCO2)C1CC1(Cl)Cl (stereo not given) | -5.38% |
| O=C(O)Cc1csc(-c2cccc(Oc3ccccc3)c2)n1 | 7.9% and -6.65% |
| Cc1ccc2c(c1)C1CN(C)CCC1N2S(=O)(=O)c1cccc(F)c1 (stereo not given) | 3.83% |
| S=c1ccc2ccccc2[nH]1 | 8.36% |
| Cn1c(=O)c(C(=O)Nc2ncccn2)c(O)c2ccccc21 | 25.2% |
| CCOc1ccc(-n2c(SC(C)C(=O)OC)nc3c(c2=O)SCC3)cc1 (stereo not given) | 10.7% |
| CNC(=O)c1[nH]cnc1C(=O)N[C@@H](CC(C)C)C(=O)OCc1ccccc1 | 18.1% |
| CC(=O)NC(CC(=O)Nc1cccc(S(=O)(=O)N2CCCC2)c1)c1ccccc1 (stereo not given) | 19.9% |
